Reference: PubChem BioAssay (NCI)
Compounds without any hit were thinned out: in the full panel of roughly 83,000, 20% have a hit.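 For each line, cells grew in 96-well plates with the test compound present at a single concentration for 48 hours.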 Values without a mark were called inactive. Calls of active or inactive are those of the source. The calls were made as follows: active = growth percent below 10; inactive = the rest.

Legend:
Experiment in all cases: NCI-60 one-dose screen, 48 h (100 = growth as untreated, 0 = no growth, -100 = all killed)
Conditions in all cases: 10 µM
NCI-H23 lung = system: NCI-H23 lung
NCI-H226 lung = system: NCI-H226 lung
NCI-H322M lung = system: NCI-H322M lung
HOP-62 NSCLC = system: HOP-62 NSCLC
NCI-H460 lung = system: NCI-H460 lung
NCI-H522 lung = system: NCI-H522 lung
A549/ATCC NSCLC = system: A549/ATCC NSCLC
786-0 renal = system: 786-0 renal
COLO 205 colon = system: COLO 205 colon
DU-145 prostate = system: DU-145 prostate
K-562 leukemia = system: K-562 leukemia
MALME-3M melanoma = system: MALME-3M melanoma
MDA-MB-231 breast = system: MDA-MB-231 breast
RXF 393 renal = system: RXF 393 renal
SF-268 CNS = system: SF-268 CNS
SF-295 CNS = system: SF-295 CNS
SF-539 CNS = system: SF-539 CNS
UACC-257 melanoma = system: UACC-257 melanoma
M14 melanoma = system: M14 melanoma
HCT-15 colon = system: HCT-15 colon

SMILES	growth (NCI-H23 lung) [%]	growth (NCI-H226 lung)	growth (NCI-H322M lung)	growth (HOP-62 NSCLC)	growth (NCI-H460 lung)	growth (NCI-H522 lung)	growth (A549/ATCC NSCLC)	growth (786-0 renal)	growth (COLO 205 colon)	growth (DU-145 prostate)	growth (K-562 leukemia)	growth (MALME-3M melanoma)	growth (MDA-MB-231 breast)	growth (RXF 393 renal)	growth (SF-268 CNS)	growth (SF-295 CNS)	growth (SF-539 CNS)	growth (UACC-257 melanoma)	growth (M14 melanoma)	growth (HCT-15 colon)
O=C1/C(=C\c2ccc(F)cc2)CN(C(=O)c2ccccc2F)C/C1=C\c1ccc(F)cc1	16.4	-32.9% (active)	77.6%	-15.5% (active)	17.8%	-69.5% (active)	12.9%	-51% (active)	-42.9% (active)	-10.4% (active)	-0.921% (active)	-55.2% (active)	-38.7% (active)	-83.2% (active)	0.452% (active)	-30.7% (active)	0.221% (active)	-28.2% (active)	-48.4% (active)	–
C#Cc1ccc(-n2c(/C=C/c3ccc4ccccc4c3)nc3ncccc3c2=O)cc1	67.5	13.2%	71.9%	63%	39%	8.75% (active)	34%	54.3%	26%	60.1%	6.94% (active)	39.5%	42.1%	-21.4% (active)	37.8%	19.6%	70.5%	13%	1.76% (active)	–
N#Cc1c(C#N)c(SSc2c(C#N)c(C#N)c(N)n2-c2ccccc2)n(-c2ccccc2)c1N	94.8	101%	108%	109%	120%	67.3%	112%	101%	97.4%	115%	-17.7% (active)	95.1%	100%	98.8%	112%	115%	103%	103%	115%	102%
CCOC(=O)C(=Cc1ccc(Br)cc1)C(=O)OCC	17.6	-33.6% (active)	39%	0.525% (active)	22.4%	-65.1% (active)	-25.6% (active)	-79% (active)	-70.5% (active)	6.17% (active)	0.625% (active)	-49.5% (active)	4.72% (active)	-75% (active)	-6.93% (active)	38.3%	8.53% (active)	-37.8% (active)	-22% (active)	-42.1% (active)
CC(=O)c1nc2ccccc2n1CCNC(N)=O	82.1	100%	95%	70.3%	55.2%	61.8%	62.3%	95.1%	69.7%	93.2%	44.1%	55.8%	77.2%	90.9%	71.9%	127%	79.7%	94.8%	73.8%	–
CSc1nc(=O)n(Cc2ccc(Cl)cc2)c(=O)[nH]1	100	108%	127%	92.1%	108%	90.7%	99.1%	101%	104%	104%	96.1%	105%	104%	115%	102%	146%	101%	102%	106%	–
N=C(N)c1ccc(-c2ccc(-c3ccccc3)o2)nc1	101	90.4%	91.7%	91.8%	90.3%	93.8%	77.8%	90.7%	-13% (active)	103%	30.2%	91.9%	50.2%	106%	91.2%	81%	92%	94.6%	97.9%	81.1%
CN(Cc1ccccc1)Cc1ccc([N+](=O)[O-])cc1I	107	94.5%	92.9%	101%	97.3%	86.7%	93.6%	97.8%	104%	95.6%	91.7%	84%	101%	88.2%	98%	104%	100%	103%	102%	–
CN(C)CCCn1c(=O)c2ccccc2c2cnc3[nH]ccc3c21	13.8	-0.537% (active)	9.79% (active)	-1.44% (active)	-6.21% (active)	-38.9% (active)	1.69% (active)	15.2%	-31.3% (active)	-0.745% (active)	-10.9% (active)	-25.1% (active)	-11.2% (active)	5.57% (active)	21.1%	12.4%	30.3%	-20.6% (active)	-6.79% (active)	10.5%
CC1(C)CCC(=NNC(N)=S)CC1	99.1	110%	115%	111%	104%	97.1%	106%	113%	125%	111%	94.6%	107%	116%	115%	103%	88.2%	98.1%	102%	113%	98.8%
Cc1ccc(S(=O)(=O)Oc2ccc3c4c(c(=O)oc3c2)CCCCC4)cc1	62.9	55.9%	95.1%	81%	37.2%	57.9%	40.9%	66.6%	28.5%	87.8%	36.7%	71.9%	74.5%	68.6%	77.2%	48.7%	39.8%	32%	71%	41.3%
Nc1nc(N=Nc2ccc(O)cc2)cc(=O)[nH]1	101	114%	104%	102%	107%	112%	111%	105%	106%	116%	106%	96.4%	98.7%	74.4%	111%	94.9%	96.6%	112%	101%	101%
CCCCCCNC(=O)Oc1ccc(/C(=C(/CC)Cc2ccccc2)c2ccc(OCCN3CCCCC3)cc2)cc1	91	88.6%	91.4%	86.6%	73.4%	77.9%	76.7%	78.6%	51.4%	96.6%	24%	93.1%	83.6%	73.8%	80.9%	114%	91.9%	86.1%	94.7%	–
CCN1Cc2c(/C=C/c3ccccc3)nc3ccc(OC)cc3c2N(c2cccc(Cl)c2)C1	59.1	92%	90.7%	107%	71.7%	63.7%	33.6%	72.3%	81.8%	112%	51.1%	95.9%	74%	107%	102%	92.8%	75.1%	41.5%	78.4%	57.8%
c1ccc([C@H]2CN3CCSC3=N2)cc1	96.8	97.4%	101%	109%	114%	90.8%	102%	99.3%	106%	92.1%	91.8%	92.3%	101%	101%	111%	91.3%	87.8%	104%	85.8%	–
Nc1c(C(=O)Nc2ccccc2Cl)sc2nc3c(cc12)C(=O)CCC3	42.3	75.9%	37.9%	83.3%	12.4%	32.8%	24.9%	91.1%	3.38% (active)	48.5%	24.9%	38.5%	70.3%	61.7%	95.7%	14.7%	69.9%	42.9%	50.2%	–
